# From PubChem
# This is a sample that favours compounds with a hit; in the whole collection about 3.5% have one here.
# GDH-TPI counter-1 = GDH-TPI coupled enzyme inhibition counter-screen; GDH-TPI coupled enzyme counterscreen, NADH absorbance; inhibition, % at 4.8 µM; AID 588335; 360,000 tested, 1.2% active; in the data active means inhibition above about 30%;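 further: 0% = DMSO wells and 100% = wells lacking the enzyme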
# UGM FP inh = Mtb UDP-galactopyranose mutase inhibition | AID 504406 | P9WIQ1 | purified UGM, fluorescence polarization probe displacement | inhibition, % at 10 µM | 320,000 tested, 0.06% active; in the data active means inhibition above about 10%, passing the limit was not always enough; inconclusive means no clear call, values can overlap the other calls
# Mtb betalactam = beta-lactam sensitization of Mtb H37Rv. M. tuberculosis H37Rv growth with meropenem, percent inhibition. inhibition, % at 25 µM. 330,000 tested, 0.27% active; call rule not given here;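 further: growth measured after seven days incubation then overnight dye step; 0% = bacteria only wells and 100% = bacteria with antibiotic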
# Rv3671c inh = inhibitors of M. tuberculosis serine protease Rv3671c. P9WHR9. inhibition, % at 5.96 µM. 320,000 tested, 0.048% active. AID 2606; in the data active means inhibition above about 38%;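 further: extracellular domain of Rv3671c used as enzyme; 0% = enzyme with DMSO and 100% = no enzyme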
# Target sequence (P9WHR9 whole entry, looked up, the tested form may be a part): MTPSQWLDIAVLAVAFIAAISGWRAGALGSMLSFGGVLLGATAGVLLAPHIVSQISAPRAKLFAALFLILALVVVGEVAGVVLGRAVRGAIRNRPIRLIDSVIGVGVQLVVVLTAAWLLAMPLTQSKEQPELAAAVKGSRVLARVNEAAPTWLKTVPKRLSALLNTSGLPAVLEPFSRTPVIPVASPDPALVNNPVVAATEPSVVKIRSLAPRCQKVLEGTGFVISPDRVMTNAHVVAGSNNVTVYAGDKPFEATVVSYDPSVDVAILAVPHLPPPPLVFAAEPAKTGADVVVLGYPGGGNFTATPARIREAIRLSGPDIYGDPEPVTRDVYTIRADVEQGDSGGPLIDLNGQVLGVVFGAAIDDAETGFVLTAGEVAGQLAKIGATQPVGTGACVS
# FBA Mtb inh = inhibits M. tuberculosis FBA enzyme | P9WQA3 | purified M. tuberculosis FBA, fluorescence read-out | inhibition, % at 1 µM | 360,000 tested, 2.3% active | AID 588726;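 further: 0% = vehicle and 100% = reference inhibitor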
# Mtb FBA inh conf = Mtb FBA inhibition, confirmed. shares compounds with FBA Mtb inh. purified M. tuberculosis FBA, fluorescence read-out. inhibition, % at 1 µM. 5,600 tested, 78% active. AID 651616;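 further: 0% = vehicle wells and 100% = reference inhibitor wells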
# GDH-TPI counter-2 = GDH-TPI inhibition counter-screen for FBA inhibitors; shares compounds with FBA Mtb inh; GDH-TPI coupled enzyme counterscreen, fluorescence; inhibition, % at 1 µM; 5,600 tested, 81% active; in the data active means inhibition above about 10%
# GDH-TPI DR = inhibits GDH-TPI coupling enzymes in dose response. GDH-TPI coupled enzyme assay, fluorescence, artifact counterscreen. 170 tested, 79% active. shares compounds with FBA Mtb inh. IC50, µM; call rule not given here
# * marks the source's active call; other numbers are inactive results; ? = inconclusive; . = not tested or not shown; + = active, no number. Unless noted, no stated cut-off is given here; in the data, active means inhibition above about 27%; inactive means the rest.
SMILES,GDH-TPI counter-1,UGM FP inh,Mtb betalactam,Rv3671c inh,FBA Mtb inh,Mtb FBA inh conf,GDH-TPI counter-2,others
Cc1ccccc1-c1coc2cc(O)ccc2c1=O,20,1,-4,-15,48*,97*,81*,
CC(=O)OC1CCC2C3CCc4cc(OP(=O)(N5CC5)N5CC5)ccc4C3CCC12C (stereo not given),0,.,.,.,1,.,.,
Cc1ccc([C@H]2C(C(=O)O)=CC[C@@H](c3ccc(Cl)c(Cl)c3)N2S(=O)(=O)c2ccc(C)cc2)cc1,-3,.,6,-13,-1,.,.,
Cc1cc(OCC(=O)NCc2ccncc2)c2c(C)cc(=O)oc2c1,17,3,-3,-5,79*,40*,39*,
Clc1ccc(SCCOCCN2CCCCCC2)cc1,4,0,7,-3,4,.,.,
COc1cc2c(cc1OC)CN(CC(=O)Nc1ccccc1C#N)CC2,1,-1,-3,-2,65*,156*,176*,
Cn1nc(C(C)(C)C)cc1N1C(=O)CCC1(C)C(=O)NC1CCCCC1 (stereo not given),.,.,.,.,0,.,.,
C/C(=N\NC(=O)c1ccccn1)c1ccc(Cl)cc1,7,0,97,-3,1,.,.,
CCCOc1ccccc1-c1nc2c([nH]1)c(=O)[nH]c(=O)n2C,28,-2,15,-2,59*,66*,44*,
CCN(CC)C(=O)[C@H]1C[C@H](CC(=O)NCCCOC)C(=O)N2CCc3c([nH]c4cc(-c5ccco5)ccc34)[C@]12C,7,.,.,.,43*,59*,31*,
Cc1ccc(Sc2ncccc2C(=O)NCc2cc([N+](=O)[O-])ccc2O)cc1C,2,1,-8,.,-1,.,.,
COc1ccc(-c2nnc(-c3cccs3)o2)cc1OC,21,-2,53,0,55*,63*,53*,
COc1ccc(/C=N/n2cnc3c([nH]c4ccccc43)c2=O)cc1COc1ccccn1,.,0,1,-11,.,.,.,
COc1ccc(CNC(=O)C2CCN(C(=O)c3csc(Nc4ccc(C)cc4)n3)CC2)cc1,1,1,5,5,1,.,.,
CSc1nc(-c2ccccc2)c(-c2ccccc2)[nH]1,-6,-1,-4,-6,50*,7,-4,
C/C(=N\NC(=O)c1cc(-c2ccc(C)s2)nc2ccccc12)c1cccnc1,11,0,4,.,62*,136*,111*,
CCN(CC)C(=O)[C@H]1C[C@H](CC(=O)NCCCN(C)C)C(=O)N2CCc3c([nH]c4cc(-c5ccco5)ccc34)[C@]12C,-3,.,.,.,46*,+,+,
COc1ccccc1S(=O)(=O)Cc1ccc(C(=O)NC2CC2)o1,16,1,-10,-6,-2,.,.,
Cc1ccccc1NC(=O)c1cnc2ccccn2c1=O,10,2,12,3,0,.,.,
Cc1ccc(S(=O)(=O)c2c(N)n(NC(=O)c3ccccc3C)c3nc4ccccc4nc23)cc1,9,0,1,-102,39*,193*,143*,
CNC(=O)/C(C#N)=C/c1c(N2CCCCCC2)nc2ccccn2c1=O,0,1,0,-4,64*,-1,1,
CC(Oc1ccc2c3c(c(=O)oc2c1)CCCC3)C(=O)NCCN1CCOCC1 (stereo not given),12,0,-3,3,51*,76*,61*,
CN1CCN(c2ccc(CNC(=O)C3(C)Cc4c(-c5ccc6c(c5)OCO6)ccnc4O3)cc2)CC1 (stereo not given),-13,.,.,.,33*,121*,103*,
O=c1c(-c2ccccc2)c(O)c2c(n1-c1ccccc1)CCCC2,-4,8,14,14,3,.,.,
C=CCOc1ccc(CNc2ccc3[nH]c(=O)[nH]c3c2)cc1OC,15,.,.,.,85*,114*,88*,
SMILES,GDH-TPI counter-1,UGM FP inh,Mtb betalactam,Rv3671c inh,FBA Mtb inh,Mtb FBA inh conf,GDH-TPI counter-2,others
CC(=O)Oc1c(Cl)cc(Cl)cc1/C=C/c1ccc2ccccc2n1,9,-1,-4,-9,-1,.,.,
CNC(=O)c1cc2c(ccc3ccccc32)o1,11,2,0,-5,51*,127*,102*,
Fc1ccc2[nH]c3c(Cl)ncnc3c2c1,0,-1,-3,-1,40*,164*,158*,
Cc1ccc(NC(=S)/C(=C(\[O-])c2ccc(Cl)s2)[n+]2cccc(CO)c2)cc1C,2,1,-4,1,-7,.,.,
O=C(NCC1CCCO1)c1ccc(-c2cccc(C(F)(F)F)c2)o1 (stereo not given),1,1,5,-7,3,.,.,
Cc1ccnc(NC(c2ccccc2)c2ccc3cccnc3c2O)c1 (stereo not given),4,.,.,.,-2,.,.,
COc1cc(-c2cnc3c(NC=O)cc(-c4ccc(N5CCN(C)CC5)cc4)cn23)cc(OC)c1OC,11,.,.,.,1,.,.,
O=C(N/N=C/c1c[nH]c2ccccc12)c1cc(-c2ccc(-c3ccccc3)cc2)n[nH]1,13,-1,25,-83,3,.,.,
Cc1ccc(-c2cc3ccccc3nc2N)cc1,-4,-2,14,-2,46*,88*,80*,
O=C(Cc1cccs1)N1CCN(c2ccccn2)CC1,-2,2,-12,-2,29*,54*,43*,
O=C(CN1C(=O)c2cccc3cccc(c23)C1=O)N1CCOCC1,0,1,3,2,29*,46*,39*,
O=S(=O)(c1ccc2ccccc2c1)N1C=CC(C(F)(F)F)=NCC1,10,3,-8,-4,86*,-9,-5,
O=C(N/N=C/c1cc(Cl)ccc1O)c1ccc(Br)cc1,12,0,1,-4,27*,78*,57*,
Cc1cc(=O)oc2ccc(OC(=O)CC(C)C)cc12,-1,-1,-2,3,-4,.,.,
O=C(COC(=O)CCC(=O)c1cccs1)NCc1ccccc1,-3,-4,1,4,1,.,.,
O=C(COC(=O)/C=C/c1cccc(C(F)(F)F)c1)NCCN1C(=O)CSC1=O,-7,4,1,4,5,.,.,
CC1(C)Oc2ccc3ccc(=O)oc3c2C[C@H]1O[C@@H]1O[C@H](CO)[C@@H](O)[C@H](O)[C@H]1O,11,4,-3,6,55*,22,12*,
COc1ccc(-c2noc(C3CCCN(C(=O)c4cccc(C)c4)C3)n2)cc1 (stereo not given),-4,2,2,3,78*,115*,77*,
